The test system of the experiment is HepG2. In words: GSK_TCMDC: Percent inhibition of human HepG2 cell line. Test compounds present at 10uM. It counts as functional.
For the compound `CCCC(CNCc1cccc(I)c1)CNc1cc(=O)c2ccccc2[nH]1` (stereo not given), the Inhibition (commonly the share of the control response that was lost under treatment) is on record as 0%.
The figure for `CC1(C)N=C(NC(=O)c2cc([N+](=O)[O-])cc([N+](=O)[O-])c2)N=C(N)N1OCc1cccc2ccccc12` is 66%.
The value for `Cc1nc(N)nc(N)c1-c1ccc(Cl)c(Cl)c1` [METOPRINE] was 66%.
The figure for `COc1cc(C(=O)NC2CCN(Cc3ccccc3)CC2)ccc1-c1cc2cc(Cl)c(Cl)cc2[nH]1.O=C(O)C(F)(F)F` is 33%; for `O=C(Nc1ccc(-c2ccc(-c3nc4ccccc4[nH]3)s2)cc1)Nc1ccsc1` it is 25%.
Compound `O=C(NCc1ccc(C(=O)NC2CCCCC2)cc1)c1ccc(O)c(-c2ccc(Cl)c(Cl)c2)c1` gave an Inhibition of 5%.
The compound `O=C(Nc1cccnc1)c1cc(-c2cc(Cl)ccc2O)n[nH]1` displayed an Inhibition of 7%.
The figure for `CCNc1cc(C(=O)N[C@@H](Cc2ccccc2)[C@H](O)CNC(C)(C)CCCC(C)C)cc(N2CCCC2=O)c1.O=CO` is 0%.
Compound `C[C@H](NC(=O)C1CCCC1)C(=O)Nc1ccc(-c2ccc(-c3nc4cc(C(F)(F)F)ccc4[nH]3)cc2)cc1` came in with an Inhibition of 34%.
The figure for `COc1ccc(-n2c(=O)c3c(n4c(SC(C)C)nnc24)-c2ccccc2CC32CCCCC2)cc1` is 0%; for `CCNc1cc(C(=O)N[C@@H](Cc2ccccc2)[C@H](O)CNC(C)(C)Cc2ccccc2)cc(N2CCCC2=O)c1.O=CO` it is 1%; for `O=[N+]([O-])c1cccc(/C=N/Nc2ccnc3cc(F)ccc23)c1` it is 4%.
The figure for `CCCNCc1ccc(-c2ccc(CN(CC3CCCO3)C(=O)C3CC(=O)c4ccccc43)cc2)nc1.O=C(O)C(F)(F)F` (stereo not given) is 0%; for `O=C(NC1CC1)c1ccc(N2CCC(Cc3ccccc3)CC2)nc1.O=C(O)C(F)(F)F` it is 13%.
The figure for `CCCCNc1c(C(=O)OCC)c(C)nc2c1[nH]c1ccccc12` is 0%.
Consider `Cc1ccc(-n2c(C)nc3c(Nc4ccc(-c5ccncc5)cc4)ncnc32)c(C)c1`, for which the Inhibition is listed as 38%.
The figure for `CCNc1cc(C(=O)N[C@@H](Cc2ccccc2)[C@H](O)CNC(C)(C)CC(C)(C)C)c(F)c(N2CCCCS2(=O)=O)c1` is 8%; for `COc1ccccc1-c1cccc(CNC2CCN(CC3Cn4c(=O)ccc5ccc(F)c3c54)CC2)c1.O=C(O)C(F)(F)F` (stereo not given) it is 30%; for `Cc1nc(NCCCn2ccnc2)cc(-c2cncc(-c3ccc(OC(F)(F)F)cc3)c2)n1` it is 2%.
Consider `CN1CC[C@@H](Oc2cc(CNC(=O)c3ccc(-c4ccc(Cl)cc4)s3)ccc2C(F)(F)F)C1.Cl`, for which the Inhibition worked out at 40%.
The figure for `CCOc1cc(C)ccc1C1CCN(CCN2CCC(CNC(=O)c3ccc(-c4ccc(C(F)(F)F)cc4)cc3)CC2)CC1` is 53%; for `COc1ccc(CNCCCCCCNCCc2ccc(Cl)cc2)cc1OC.Cl` it is 21%; for `COc1ccc(C2CC(c3cccs3)=NN2C(=O)CNc2cccc(C#N)c2)cc1OC` (stereo not given) it is 8%.
The value for `Cl.c1cc2c3c(cccc3c1)NC(CCCCCCCCC1=Nc3cccc4cccc(c34)N1)=N2` was 14%.
Regarding `S=C(NCCN1CCOCC1)Nc1ccccc1`, the Inhibition worked out at 3%.
Compound `CCN(CCN(C)C)Cc1ccc(-c2ccc(NS(=O)(=O)c3cccc(Cl)c3)cc2)cc1.O=C(O)C(F)(F)F` gave an Inhibition of 43%.
`O=[N+]([O-])c1ccc(Nc2nc(N/N=C/c3ccc(-c4ccc([N+](=O)[O-])cc4)o3)nc(Nc3ccccc3)n2)cc1` displayed an Inhibition of 0%.
The figure for `COc1cccc(NC(=O)[C@H](C)n2c(=O)[nH]c3ccccc3c2=O)c1` is 8%; for `Cc1cccc2nc(-c3cccc(-c4cccc(NC(=O)c5c[nH]cn5)c4)c3)[nH]c12` it is 2%; for `CC(C)COc1ccc(Cl)cc1Cc1ccc(-c2nc3c(F)cccc3[nH]2)o1` it is 15%.
As for `CCc1cccc2c(C#N)cn(CC(=O)Nc3ccc(OC)cc3)c12`, the Inhibition was determined as 0%.
Take `O=C(/C=C/c1ccc(Cl)c(Cl)c1)NCCCCN1CCCN(C(=O)Nc2ccc(Cl)c(Cl)c2)CC1`: the Inhibition came to 22%.
Take `COc1cccc2c(N/N=C/c3ccccc3[N+](=O)[O-])ccnc12`: the Inhibition was found to be 8%.
The figure for `NC1CCN(Cc2ccc(-c3cccc(-c4nc5cc(F)ccc5[nH]4)c3)cc2)C1.O=C(O)C(F)(F)F` (stereo not given) is 47%; for `CCOC(=O)c1ccc(NC(=O)N[C@@H](Cc2ccc(O)cc2)C(=O)NC2CCN(Cc3ccc4c(c3)OCO4)CC2)cc1.O=C(O)C(F)(F)F` it is 0%; for `CS(=O)(=O)c1ccc(CCNCc2ccc(-c3ccc(CN(C(=O)C4CC(=O)c5ccccc54)C4Cc5ccccc5C4)cc3)nc2)cc1.O=C(O)C(F)(F)F` (stereo not given) it is 5%.
The value for `COc1ccc(NC(=O)NC2CCN(CCCCCNC(=O)/C=C/c3ccc(Cl)c(Cl)c3)CC2)cc1` was 5%; that for `COc1ccc2nc(-c3ccccc3)cc(NCCCNc3cc(-c4ccccc4)nc4ccc(OC)cc34)c2c1.Cl` was 100%.
The figure for `CCN(CC)CCNc1ccnc2[nH]c3ccc(C)cc3c12` is 9%.
Compound `COCCn1c(SC(C)C(=O)Nc2cc(C(F)(F)F)ccc2Cl)nc2ccccc2c1=O` (stereo not given) gave an Inhibition of 8%.

Source of the values: ChEMBL document CHEMBL1157539, “Thousands of chemical starting points for antimalarial lead identification” (Nature, 2010).
